Experimental data taken from the supplement of paper PMC7156485.
± gives the standard deviation of the averaged measurements.

Columns and labels:
Conditions in all cases: concentration: 10 µM; 24 h
HCC1569 [1] = experiment: cell number relative to DMSO (% of DMSO); higher = more cells (less growth inhibition / toxicity)
Outline: (§1)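 Cells were seeded at 800 per well in 384-well plates with RPMI containing 10% FBS; both HCC1569 and TDF lines were used. Compounds were added at 10 µM for 24 h at 37 °C, in triplicate, before fixation in 3.7% formaldehyde and staining with a rabbit anti-H1.0 antibody, an AlexaFluor 647 secondary and DAPI. H1.0 nuclear intensity or cell number is reported as percent of the plate control using the median of replicates, and HCC1569 values were smoothed for positional effects.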

TDF [2] = experiment: as above
Outline: as §1

TDF [3] = experiment: H1.0 immunofluorescence intensity relative to DMSO (% of DMSO); higher = stronger H1.0 induction, active = 120 or more
Outline: as §1

HCC1569 [4] = experiment: H1.0 immunofluorescence intensity relative to DMSO (% of DMSO); higher = stronger H1.0 induction, active = 140 or more
Outline: as §1
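For H1.0 immunofluorescence intensity relative to DMSO in this document: TDF is a line of transformed human dermal fibroblasts of mesenchymal origin.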
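For cell number relative to DMSO in this document: TDF denotes transformed human dermal fibroblasts of mesenchymal origin.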

SMILES	cell number (HCC1569 [1])	cell number (TDF [2])	H1.0 immunofluorescence intensity (TDF [3])	H1.0 immunofluorescence intensity (HCC1569 [4])
Br.CN1CCc2c(cc(O)c(O)c2Cl)C(c2cccc(Cl)c2)C1 (centres undefined)	89.6	81.1	91.9 (inactive)	112 (inactive)
Br.CN=c1nc(-c2ccccc2)n(-c2ccccc2)s1	97.5	107	90.9 (inactive)	111 (inactive)
COc1ccc(C=Cc2cc(O)cc(OC3OC(CO)C(O)C(O)C3O)c2)cc1O (centres undefined) [Rhapontin]	99.2	104	96 (inactive)	83.7 (inactive)
NS(=O)(=O)c1cc2c(cc1Cl)NC(C(Cl)Cl)NS2(=O)=O (centres undefined) [Trichloromethiazide]	106	105	93.9 (inactive)	110 (inactive)
CC[N+](C)(C)Cc1ccccc1Br.Cc1ccc(S(=O)(=O)[O-])cc1 [Bretylium tosylate]	83.4	80.2	105 (inactive)	103 (inactive)
CC1(C)CC(NC(=O)C(=O)Nc2ccc(Cl)cc2)CC(C)(C)N1	104	107	91 (inactive)	99.1 (inactive)
CN(C)CCCN1c2ccccc2Sc2ccc(Cl)cc21.Cl [Chlorpromazine.HCl]	96.5	99.7	106 (inactive)	113 (inactive)
CN(C)CCC(c1ccc(Cl)cc1)c1ccccn1 (centres undefined) [Chlorpheniramine]	100	98.1	96.2 (inactive)	105 (inactive)
COc1cc(C2Oc3cc(C4Oc5cc(O)cc(O)c5C(=O)C4O)ccc3OC2CO)ccc1O (centres undefined) [Silybine]	100	103	95.9 (inactive)	90.2 (inactive)
COc1cc2c(c(OC)c1OC)-c1c(cc3c(c1OC)OCO3)C[C@H](C)[C@@](C)(O)C2	97.6	95.4	96.3 (inactive)	101 (inactive)
Cl.NC(=NCc1ccccc1)NC(=O)c1nc(Cl)c(N)nc1N [Benzamil hydrochloride]	94.7	105	92.3 (inactive)	105 (inactive)
CC(C[N+](C)(C)C)OC(N)=O.[Cl-] (centres undefined) [Bethanechol chloride]	91.3	100	92.6 (inactive)	99.3 (inactive)
CC(=O)NC(CSCC=C(C)CCC=C(C)CCC=C(C)CCC=C(C)C)C(=O)O (centres undefined)	102	98.3	105 (inactive)	95.9 (inactive)
CCCCNc1ncc(C(=O)NCc2ccc(-n3ccnc3)cc2)c(NC2CCC(O)CC2)n1 (centres undefined)	65.8	63.4	118 (inactive)	104 (inactive)
CCCCCC=CCC=CC=CC(O)CC=CCCCC(=O)O (centres undefined)	98.1	99.8	97.3 (inactive)	95.8 (inactive)
CN(C)CCOc1cc(-c2cn[nH]c2)ccc1NC(=O)C1COc2ccccc2O1 (centres undefined)	103	95.7	87.3 (inactive)	112 (inactive)
CC(C)CCNC(C)C1CCC2C3CC=C4CC(O)CCC4(C)C3CCC12C (centres undefined) [22-Azacholesterol]	104	98.5	104 (inactive)	110 (inactive)
COc1cc(O)c2c(=O)c(O)c(-c3ccc(O)c(O)c3)oc2c1 [Rhamnetine]	91.7	89.5	93 (inactive)	130 (inactive)
CC(C)C(CO)Nc1nc(Nc2cc(N)cc(Cl)c2)c2ncn(C(C)C)c2n1 (centres undefined)	60.6	45.9	111 (inactive)	177 (active)
Cc1c(O)cc2c(c1C)OC(C)(CCCC(C)CCCC(C)CCCC(C)C)CC2 [D-γ-Tocopherol]	100	98.7	98.5 (inactive)	102 (inactive)
CCCC1CC(C(=O)NC(C(C)O)C2OC(SC)C(O)C(O)C2O)N(C)C1 (centres undefined) [Lincomycin]	103 ± 1.5	113 ± 2.2	93.1 (inactive)	93 (inactive)
N[C@@H](Cc1cc(I)c(Oc2cc(I)c(O)c(I)c2)c(I)c1)C(=O)O [L-thyroxine]	103	89.5	97.6 (inactive)	96.6 (inactive)
Nc1[nH]nc2nc3ccccc3nc12 [Cdk1/5 Inhibitor]	99.6	95.2	104 (inactive)	113 (inactive)
O=[N+]([O-])c1ccc([O-])c(OS(=O)(=O)[O-])c1.[K+].[K+] [dipotassium 5-nitro-2-oxidophenyl sulfate]	99.5	108	90.9 (inactive)	100 (inactive)
Cl.NC12CC3CC(CC(C3)C1)C2 [Amantadine.HCl]	103	103	92.2 (inactive)	99 (inactive)
CCCCCC=CCC=CC=CC=CCC(=O)CCCC(=O)O [5-Ketoeicosatetraenoic acid]	99.9	95.5	98.1 (inactive)	96.5 (inactive)

SMILES	cell number (HCC1569 [1])	cell number (TDF [2])	H1.0 immunofluorescence intensity (TDF [3])	H1.0 immunofluorescence intensity (HCC1569 [4])
Cc1[nH]c2ccccc2c1C1=C(NCCc2ccc(F)cc2)C(=O)N(C)C1=O	82.4	59	137 (active)	113 (inactive)
COC(=O)C1C(O)CCC2CN3CCc4c([nH]c5ccccc45)C3CC21.Cl (centres undefined)	102 ± 5.1	107 ± 3.6	91.2 (inactive)	100 (inactive)
Cl.NC(CO)C(=O)NNCc1ccc(O)c(O)c1O (centres undefined) [Benserazide hydrochloride]	91.1	95.6	98.3 (inactive)	96.3 (inactive)
Clc1ccc(Nc2nnc(Cc3ccncc3)c3ccccc23)cc1 [Vatalanib]	103	103	97.2 (inactive)	105 (inactive)
OC(CS)C(O)CS (centres undefined)	103	104	93.7 (inactive)	102 (inactive)
CC(=O)C1CCC2C3CCC4=CC(=O)CCC4(C)C3CCC12C (centres undefined) [Progesterone]	101.3 ± 0.57	99.1 ± 7.3	95.9 (inactive)	102 (inactive)
CC(=O)OCC[N+](C)(C)C [Acetylcholine]	106	103	100 (inactive)	100 (inactive)
CC(C)C(CO)Nc1nc(Nc2ccc(C(=O)O)c(Cl)c2)c2ncn(C(C)C)c2n1 (centres undefined)	100	112	96.7 (inactive)	115 (inactive)
O=C1C(=O)C(c2ccc(O)c(O)c2)Oc2cc(O)cc(O)c21 (centres undefined) [2-(3,4-dihydroxyphenyl)-3,5,7-trihydroxy-4H-chromen-4-one]	81.2	74.4	103 (inactive)	158 (active)
NC(=O)c1ccc2nc(-c3ccc(Oc4ccc(Cl)cc4)cc3)[nH]c2c1 [Chk2 Inhibitor II]	97.4	100	91.4 (inactive)	132 (inactive)
COc1ccccc1N1CCN(CCN2C(=O)CC3(CCCC3)CC2=O)CC1.Cl.Cl [BMY 7378 dihydrochloride]	98.3	98.9	90.3 (inactive)	89.9 (inactive)
FC(F)(F)c1ccccc1-n1ccnc1 [1-[2-(Trifluoromethyl)phenyl]imidazole]	100	96	96.5 (inactive)	108 (inactive)
COc1ccc(-c2ccc3c(N4CCOCC4)nc(N4CC(C)OC(C)C4)nc3n2)cc1CO (centres undefined)	73	78.1	87.6 (inactive)	164 (active)
O=S1(=O)CCN(CN2CCS(=O)(=O)NC2)CN1	98.4	99.3	88.2 (inactive)	94 (inactive)
CN(CCOc1ccc(CC(Nc2ccccc2C(=O)c2ccccc2)C(=O)O)cc1)c1ccccn1 (centres undefined)	102	104	92.6 (inactive)	88.2 (inactive)
CC(C)NCC(O)COc1cccc2ccccc12.Cl [(S)-Propranolol hydrochloride]	74.5	95.9	87.7 (inactive)	230 (active)
O=c1cc(-c2ccccc2)oc2cc(O)c(O)c(O)c12 [Baicalein]	98.9 ± 2.6	92.95 ± 0.67	93.3 (inactive)	99.6 (inactive)
CC#N.Nc1nc(Nc2ccc(S(N)(=O)=O)cc2)nn1C(=O)c1c(F)cccc1F [Aurora Kinase/Cdk Inhibitor]	62	39.5	98.1 (inactive)	83.7 (inactive)
O=C1Cc2c([nH]c3ccc([N+](=O)[O-])cc23)-c2ccccc2N1 [Alsterpaullone]	82.4 ± 33	72.6 ± 41	92.9 (inactive)	99.1 (inactive)
CC(Cc1ccccc1)Nc1ncnc2c1ncn2C1OC(CO)C(O)C1O (stereo not drawn) [R(-)-N6-(2-Phenylisopropyl)adenosine]	107	96.5	93.6 (inactive)	102 (inactive)
CCCCCCCCCCCCCCCC(=O)NC(CN1CCOCC1)C(O)c1ccccc1 (racemic)	103	94.8	97.6 (inactive)	102 (inactive)
CSc1nc(N)c2ncn(C3OC(COP(=O)([O-])OP(=O)([O-])OP(=O)([O-])[O-])C(O)C3O)c2n1.[Na+].[Na+].[Na+].[Na+] (centres undefined) [2-Methylthioadenosine triphosphate tetrasodium]	102	109	93 (inactive)	95.7 (inactive)
CCCCCCCCCCCCCCCC(O)C(CO)NC(=O)CCCCCCC (centres undefined) [C8 Dihydroceramide]	100	104	97.1 (inactive)	108 (inactive)
CC(NC(=O)C(C#N)=Cc1ccc(O)c(O)c1)c1ccccc1 (centres undefined) [Tyrphostin AG 835]	87.3	87.3	75 (inactive)	114 (inactive)
CCOC(=O)[C@H](CCc1ccccc1)N[C@@H](C)C(=O)N1C(=O)N(C)C[C@H]1C(=O)O.Cl	107	99.6	100 (inactive)	92.3 (inactive)
